Results reported in PubChem BioAssay (NCI).
About 83,000 compounds went through this panel and 20% of them were active in at least one assay; those are over-represented in the sample as a whole.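 Activity criterion: percent growth below 10, measured after cells in 96-well plates were exposed to a single compound concentration for 48 hours.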 Values without a mark were called inactive. Calls of active or inactive are those of the source.

Test system: HL-60(TB) leukemia
Assay: NCI-60 one-dose screen, 48 h (100 = growth as untreated, 0 = no growth, -100 = all killed)
Conditions: 10 µM unless noted

SMILES	growth
CC(C)C(=O)Cc1cnccn1	134%
Nc1ncnc2c1ncn2C1(CO)OCC(O)C(O)C1O (configuration not stated)	95.9%
O=c1c(O)cccn1CCCNCCCN(CCCn1cccc(O)c1=O)CCCn1cccc(O)c1=O	120%
O=C(NC[C@H](O)CO)c1ccncc1Nc1ccc(I)cc1F	24.2%
C(=N/Nc1ncc(-c2cc3cc(-c4ccccc4)ccc3o2)s1)/c1cccs1	96.4%
CC(=O)OC1Oc2cc(C)c(C)cc2-c2oc(=O)c(-c3ccccc3)cc21 (configuration not stated)	-39.1% (active)
CCCCCCC(=O)Nc1ncc(Cc2ccc(C)cc2)s1	-18.2% (active)
O=c1ccn(C2OC(CO)C(O)C2F)c(=O)[nH]1 (configuration not stated)	130%
Cc1cc2oc(=O)cc(CP(=O)(O)O)c2cc1O	111%
CCOC(=O)c1c(C)c(C(=O)OCC)n(C)c1C	85.9%
COc1ccc(Cl)cc1C(=O)Nc1nc2ccc(Cl)cc2s1	103%
COc1cc(C(=O)/C=C/c2ccc(OCCCCCC[P+](c3ccccc3)(c3ccccc3)c3ccccc3)cc2)cc(OC)c1OC	11.5%
CCN(C)S(=O)(=O)Nc1cccc(Nc2ncnc3cc(NC(=O)CCl)ccc23)c1Cl	4.38% (active)
O=C1NC(=O)C(CSc2ccccc2)(c2ccccc2)N1 (configuration not stated)	99.9%
Clc1ccc(C2CC(c3cccc(Nc4ccncc4)c3)=NN2c2ccc(Cl)cc2)cc1 (configuration not stated)	-45.3% (active)
O=C(O)c1ccc(-n2cc(/C=N/Nc3ccc(F)cc3)c(-c3cccc(C(F)(F)F)c3)n2)cc1	34.3%

SMILES	growth
CNC(=O)c1ccccc1Sc1ccc2c(/C=C/c3ccccn3)n[nH]c2c1	12.6%
Clc1ccc2c(NCCNc3nc(Cl)nc4ccccc34)ccnc2c1	-67% (active)
COc1cccc2nc3n(c12)C(c1c(F)cccc1F)SC3 (configuration not stated)	70.3%
COc1ccc(C2CC(c3ccc(Nc4nc(Nc5ccc(F)cc5)nc(Nc5ccc(Cl)cc5)n4)cc3)=NN2C(C)=O)cc1 (configuration not stated)	206%
O=C(Cc1ccc(NC(=O)c2cccc(Cl)c2)cc1)NCc1ccccc1	-14% (active)
C=C1C(=O)O[C@H]2[C@H]1CC/C(COC(=O)CCCCCC(=O)OC/C1=C/CC[C@@]3(C)O[C@H]3[C@H]3OC(=O)C(=C)[C@@H]3CC1)=C\CC[C@@]1(C)O[C@@H]21	-30% (active)
CC(C)NC[C@@H](C(=O)N1CCN(c2ncnc3c2[C@H](C)C[C@H]3O)CC1)c1ccc(Cl)cc1	82%
CCN(CC)CCCC(C)N/C(c1cccc(OC)c1)=c1\c(=O)[nH]n(-c2c3ccccc3nc3ccccc23)c(=O)\c1=C(/NC(C)CCCN(CC)CC)c1cccc(OC)c1 (configuration not stated)	-43.5% (active)
NC(=S)NN=C1CCCC1	95.1%
CNC(=O)c1cc(Oc2cccc3nc(Nc4ccc(F)c(Cl)c4)ccc23)ccn1	31.1%
O=C(Nc1cc(Nc2ncccc2-c2ncnc3nc[nH]c23)ccc1F)c1cc(C(F)(F)F)cc(C(F)(F)F)c1	-11.3% (active)
O=CCCCC(O)C=O (configuration not stated)	92.2%
CC(=O)c1cccs1	130%
COc1cccc(OC)c1C(=O)N[C@@H]1C(=O)N2[C@@H]1SC(C)(C)[C@@H]2C(=O)O	94.3%
CN1CCN(Cc2ccc(NC(=O)c3cncc(C#Cc4cnc(N)c5cccnc45)c3)cc2C(F)(F)F)CC1	-13.9% (active)
CCc1ccc(NC(=O)N[C@@H](Cc2cc(F)cc(F)c2)C(=O)N[C@@H]2C(=O)N3C[C@H](O)C[C@H]3C(=O)N3CCOC[C@H]3C(=O)N[C@@H](C)C(=O)N3C[C@H](C)C[C@H]3C(=O)O[C@H]2C)cc1	23.8%
